Some compounds were tested as several samples or in several runs, with calls that do not always agree. Activity calls are given as the source filed them. Rule for the calls: active = hit-call score of the fitted dose curve at least 0.9, where 1 is the maximum; inactive = score below 0.9.
Each compound was assayed on Monocyte Chemoattractant Protein-1 (MCP1), CCL2 (gene 6347) (assay: BSK_4H_MCP1: BioMAP Diversity Plus: 4H Assay for Monocyte Chemoattractant Protein-1 (MCP1) Biomarker Activity (AID 2283018)). Conditions: primary human endothelial cells (HUVEC); actives raise or lower the signal.
Experimental: BSK_4H is a cell-based, multiplexed-readout assay that uses umbilical vein endothelium, a human vascular primary cell, with measurements taken at 24 hours after chemical dosing in a 96-well plate.BSK_4H_MCP1 is an assay component measured in the BSK_4H assay. It measures MCP-1 antibody related to regulation of gene expression using ELISA technology.Data from the assay component BSK_4H_MCP1 was analyzed into 1 assay endpoint. This assay endpoint, BSK_4H_MCP1, was analyzed with bidirectional fitting relative to DMSO as the negative control and baseline of activity. Using a type of binding reporter, gain or loss-of-signal activity can be used to understand changes in the signaling as they relate to the gene CCL2. Furthermore, this assay endpoint can be referred to as a primary readout, because this assay has produced multiple assay endpoints where this one serves a signaling function. To generalize the intended target to other relatable targets, this assay endpoint is annotated to the cytokine intended target family, where the subfamily is chemotactic factor.
The levels of cell surface (or secreted, indicated by the prefix "s") biomarker endpoints were measured by ELISA. Overt cytotoxicity to cells in confluent adherent cultures (all systems other than the BT system) was assessed by measuring total protein levels using sulforhodamine B (SRB) staining in parallel cultures at the time of biomarker measurements, indicated as SRB endpoints. For proliferation assays for adherent cell types, individual cell types are cultured at sub-confluence and relative cell numbers quantified by SRB staining at time points optimized for each system (48 h: 3C and CASM3C systems; 72 h: BT and HDF3CGF systems; 96 h: SAg system). SRB was performed by staining cells with 0.1% SRB after fixation with 10% TCA and reading wells at 560 nm.Viability and proliferation of PBMC (T cells) was quantified by Alamar Blue reduction for the SAg and BT systems. For PBMC viability (referred to as PBMC Cytotoxicity within the assay endpoint names), cells were plated (75,000/well in a 96-well plate) and then chemical samples added for 1 h before addition of activators, SEB and TSST-1 (20 ng/mL final concentration each). Cells were incubated for 90 h. Then, Alamar Blue (20 uL/well) (Invitrogen, Cat DAL1100) was added for 6 h, and the plates were read with a fluorescence microplate reader at 546/580 nm (excitation/emission). For PBMC proliferation, cells were plated and activated as above but incubated for only 16 h prior to addition of Alamar Blue. Plates were read after 6 h.

| SMILES | outcome | AC50 |
| --- | --- | --- |
| OCCCBr | inactive | – |
| CCCCCCCCCCCCCN1CC(C)OC(C)C1 (stereo not given) | inactive | – |
| CC(C)N(Cc1ccccc1)C(=O)C(C)(C)C | inactive | – |
| CCN(CC)CCO | inactive | – |
| Nc1cc(Cl)cc(C(=O)O)c1Cl | inactive | – |
| CCNS(=O)(=O)C(F)(F)C(F)(F)C(F)(F)C(F)(F)C(F)(F)C(F)(F)C(F)(F)C(F)(F)F | inactive | 30 µM (active) |
| C=CCc1ccc2c(c1)OCO2 | inactive | – |
| CCCCC(CC)COC(=O)c1ccc(C(=O)OCC(CC)CCCC)c(C(=O)OCC(CC)CCCC)c1 (stereo not given) | inactive | – |
| CC(C)(O)c1cnn2c(-c3ccc(F)c(-c4c(F)cccc4C#N)c3)cnc2n1 | inactive | – |
| O=C(Oc1ccc(Br)cc1)N1CCN2CCC1CC2 | inactive | – |
| COC(=O)c1ccccc1N | inactive | – |
| Cc1ccc(N)c(N)c1 | inactive | – |
| COP(=S)(OC)SCN1C(=O)c2ccccc2C1=O | inactive | – |
| CS(=O)(=O)NC(=O)c1cc(Oc2ccc(C(F)(F)F)cc2Cl)ccc1[N+](=O)[O-] | inactive | – |
| Cc1cccc(N)c1N | inactive | – |
| CCC(C)c1ccc(O)cc1 (stereo not given) | inactive | – |
| CN(C)[C@@H]1C(=O)C(C(N)=O)=C(O)[C@@]2(O)C(=O)C3=C(O)c4c(O)cccc4[C@@](C)(O)[C@H]3C[C@@H]12 | inactive | – |
| O=C(O)C1C2CCC(O2)C1C(=O)O (stereo not given) | inactive | – |
| O=C1CCCO1 | inactive | – |
| O=C(N[C@H](c1ccccc1)[C@@H]1CN2CCC1CC2)c1c(Cl)ccc(C(F)(F)F)c1Cl | inactive | – |

| SMILES | outcome | AC50 |
| --- | --- | --- |
| CCCSC(=O)N(CCC)CCC | inactive | – |
| O=C(Nc1ccccc1)c1ccccc1I | inactive | – |
| Clc1ccc(Cl)c(Cl)c1 | inactive | – |
| C[N+](C)(C)CC1CO1 (stereo not given) | inactive | – |
| CC(O)CCO (stereo not given) | inactive | – |
| Cc1ccc(N)cc1 | inactive | – |
| CCC12COCN1COC2 | inactive | – |
| N#CC(Br)(Br)C(N)=O | inactive | – |
| COC(=O)Nc1nc2ccccc2[nH]1 | inactive | – |
| Clc1ccc(C(c2ccc(Cl)cc2)C(Cl)Cl)cc1 | – | 10.2 µM (active) |
| CCCCOC(=O)c1ccccc1C(=O)OCc1ccccc1 | – | 11.8 µM (active) |
| CO[C@@H]1[C@H](OC(=O)NC(=O)CCl)CC[C@]2(CO2)[C@H]1[C@@]1(C)O[C@@H]1CC=C(C)C | inactive | – |
| Cc1cc(N=Nc2ccccc2C)ccc1N | inactive | – |
| O=Cc1ccco1 | inactive | – |
| Brc1ccc(Oc2ccccc2)cc1 | inactive | – |
| c1ccc(N=Nc2ccccc2)cc1 | inactive | – |
| CC(C)(C)OOC(=O)c1ccccc1 | inactive | – |
| Cc1ccc([N+](=O)[O-])cc1 | inactive | – |
| c1ccc(C2CO2)cc1 (stereo not given) | inactive | – |

From PubChem BioAssay (EPA / NIEHS)
